Screening results deposited in PubChem by several laboratories.
Hits are enriched below; roughly 0.9% of the tested compounds scored in any of these assays.
E coli growth-1: E. coli V3065 growth inhibition, primary screen, counter-screen for AddAB inhibitor project, absorbance, OD600. actives 0.27% (n = 330,000). AID 449728, 2010. inhibition, % at 11.9 µM. 18 h;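 active = inhibition above the campaign's mean inhibition across all tested compounds plus 3 SD, cut at about 9.9% in these data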;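 also: uninfected addAB+ strain grown without phage in ampicillin broth; 0% = DMSO wells and 100% = ciprofloxacin 0.95 µg/ml wells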
E coli growth-2: E. coli growth inhibition, primary screen, OD600; Escherichia coli growth, 23 h; hits give low values; AID 1053175, 2014; actives 0.21% (n = 330,000); OD600 absorbance (test concentration not listed);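 active = OD600 absorbance below the run mean of sample wells minus 3.6 SD, in any replicate, cut at about 0.56 in these data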
Tat transport: E. coli Tat export inhibitors, primary screen, MC4100, TorA-mCherry reporter, fluorescence, single point. actives 0.036% (n = 340,000). inhibition, % at 10 µM;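 active = mean replicate inhibition at least 50% and at least half of replicates individually reaching 50%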;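 also: exported cargo escapes ClpAP degradation while cytoplasmic cargo is degraded and loses fluorescence; 0% = median of neutral control wells and 100% = median of NaSCN control wells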
Calb FLC: C. albicans growth inhibition with fluconazole, primary screen, CaCi-2 strain, Alamar Blue fluorescence | C. albicans CaCi-2 (fluconazole-resistant clinical isolate) + fluconazole, 48 h | growth inhibition, % (test concentration not listed) | actives 0.57% (n = 300,000);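 active = growth inhibition above about 58% in most replicates, limit read from the data, passing the limit was not always enough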;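 also: all wells also contain fluconazole at 8 µg/ml as a sub-toxic cotreatment; 0% = median of DMSO wells and 100% = median of geldanamycin control wells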
phage Ecoli inh: growth loss of phage-infected E. coli, primary screen, RecBCD inhibitor project, absorbance, with phage, HTS; inhibition, % at 11.9 µM; actives 0.26% (n = 360,000); in the data active = inhibition above about 11%
AddAB inh: growth inhibition of E. coli expressing H. pylori AddAB, primary screen, AddAB inhibitor project, absorbance; AID 435030, 2010; actives 0.29% (n = 330,000); inhibition, % at 11.9 µM; in the data active = inhibition above about 12%;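 also: 0% = vehicle wells of infected cells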
RecBCD conf: growth loss of phage-infected RecBCD+ E. coli, confirmation, RecBCD inhibitor project, absorbance, E. coli V66, T4 gene 2 phage; actives 45% (n = 890); shares compounds with phage Ecoli inh; inhibition, % at 11.9 µM; E. coli V66 + T4 2- phage, growth OD;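 active = mean inhibition over triplicates exceeding the hit threshold derived in the original primary screen, cut at about 11% in these data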
Ecoli viability: E. coli viability inhibition, counter-screen for RecBCD inhibitor project, absorbance, high throughput | shares compounds with phage Ecoli inh | absorbance (OD) growth | inhibition, % at 11.9 µM | actives 29% (n = 890); in the data active = inhibition above about 20%;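 also: E. coli strain V66 grown with compound alone and no phage infection; 0% = bacteria with DMSO vehicle only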
AddAB counter: growth loss of phage-infected AddAB-carrying E. coli, confirmation, counter-screen for RecBCD inhibitor project, absorbance, E. coli V3065, T4 phage; actives 45% (n = 890); shares compounds with phage Ecoli inh; inhibition, % at 11.9 µM; E. coli expressing H. pylori AddAB + T4 phage, OD growth; gene 2 mutant T4, recBCD-deleted host;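 active = mean inhibition above the solvent-only control wells' mean plus 3 SD, cut at about 22% in these data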;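 also: higher means less bacterial growth from phage killing when AddAB is blocked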
An asterisk follows results filed as active; ? = inconclusive; · = no result shown; ! = a repeat was not active.

SMILES | E coli growth-1 | E coli growth-2 | Tat transport | Calb FLC | phage Ecoli inh | AddAB inh | RecBCD conf | Ecoli viability | AddAB counter
CCOC(=O)c1c(C)[nH]c(C(=O)N/N=C\c2ccccc2O)c1C | -3.1 | · | 7.3 | -3.9 | 17.1* | 6.0 | 5.3 | 7.2 | 8.5
O=C(CCn1cnc(-c2ccccc2)c1-c1ccccc1)N/N=C/c1ccccc1O | 0.9 | · | 1.6 | 13.5 | 11.0* | 2.0 | 3.5 | 1.8 | 4.9
CC(=NNC(=O)c1ccncc1)c1ccc2c(c1)OCO2 | · | 0.667 | · | · | · | · | · | · | ·
CCOc1ccc(S(=O)(=O)N=C(c2ccccc2)N(C)C)cc1 | · | 0.724 | · | · | · | · | · | · | ·
CN(C)S(=O)(=O)c1ccc(C(=O)Nc2nnc(-c3ccco3)o2)cc1 | -3.9 | 0.709 | -3.1 | 28.4 | 3.5 | -1.0 | · | · | ·
CCOc1ccc(NC(=S)NCc2cccnc2)cc1 | 4.7 | 0.676 | -11.2 | 3.8 | 6.2 | 4.8 | · | · | ·
Cc1[nH]nc(-c2cccnc2)c1N=NN(C)C | · | · | 142.1* | · | 98.8* | · | 103.5* | 103.8* | 102.4*
Cc1ccc(S(=O)(=O)Nc2cccnc2Oc2ccc(Cl)cc2)cc1 | 2.4 | 0.682 | 2.0 | 3.3 | -1.1 | 2.5 | · | · | ·
COc1ccccc1NCC(=O)NN=Cc1sccc1C | · | 0.677 | · | · | · | · | · | · | ·
Cc1ccc(OCC(=O)NN=Cc2ccc(C)o2)c(C)c1 | · | 0.638 | · | · | · | · | · | · | ·
Cc1nonc1C(=O)NN=Cc1ccccc1 | · | 0.674 | · | · | · | · | · | · | ·
CCC1OC(=O)C(C)C(OC2C[C@@](C)(OC)C(O)C(C)O2)C(C)C(OC2OC(C)CC(N(C)C)C2O)[C@](C)(O)CC(C)C(=NOCOCCOC)C(C)C(O)[C@]1(C)O (stereo partly drawn) | · | 0.577 | · | · | · | · | · | · | ·
O=C1CC(c2nc3ccccc3[nH]2)CN1c1cccc(C(F)(F)F)c1 (stereo not drawn) | 0.4 | 0.697 | 6.5 | 5.6 | 27.5* | -0.4 | 1.8 | 1.1 | -0.3
CCCC(=O)NC(c1cccc([N+](=O)[O-])c1)c1ccc2cccnc2c1O (stereo not drawn) | · | · | · | · | 22.8* | · | 16.4* | 20.4* | 25.6*
CCOc1ccc(C(=O)/C=C/c2ccc(OC)c(OC)c2)cc1 | -0.9 | 0.684 | 4.4 | 30.9 | 0.9 | 1.2 | · | · | ·
O=C(O)c1cc(-c2ccccc2)on1 | -2.0 | 0.691 | 0.1 | ? | 1.9 | -1.1 | · | · | ·
CCCNC(=O)Cn1c(=CC(=O)C(C)(C)C)sc(=Cc2ccc(-c3ccc([N+](=O)[O-])cc3)o2)c1=O | · | 0.711 | · | · | · | · | · | · | ·
C=Cc1cnc([N+](=O)[O-])n1C | · | · | · | · | 28.5* | · | 19.0* | 21.4* | 97.2*
CCC(C)(C(=O)NC1CCCCC1)N(Cc1cccs1)C(=O)c1ccc(=O)[nH]c1 (stereo not drawn) | 2.6 | 0.654 | -4.4 | -13.6 | 11.9* | 5.1 | -5.2 | -4.2 | 1.6
COc1ccc(Cc2noc(CN(C)CC3(N4CCOCC4)CCCCC3)n2)cc1OC | 5.1 | 0.684 | 2.2 | 8.5 | 94.1* | 2.5 | 0.1 | -0.5 | 2.4
CCn1c(=O)c(C(=O)NCCc2ccc(OC)c(OC)c2)c(O)c2ccccc21 | 9.9* | 0.657 | 3.4 | 48.6 | 11.1* | 3.7 | 4.7 | 6.5 | 11.4
COC(=O)[C@@]12CCCCN1C(c1ccc(-c3ccc(Cl)c(Cl)c3)c(OC)c1)C1C(=O)N(C)C(=O)C12 (stereo partly drawn) | · | 0.654 | · | · | · | · | · | · | ·
CC(C)CCC1(C)NC(=O)N(CC(=O)Nc2ccc3c(c2)OCCO3)C1=O (stereo not drawn) | 0.8 | 0.697 | -2.3 | · | 3.3 | 1.0 | · | · | ·
O=C1c2ccccc2NC(c2ccc(-c3ccc(F)cc3)o2)N1O (stereo not drawn) | 6.2 | · | -4.7 | · | 2.1 | 6.9 | · | · | ·
COC(=O)CSc1nnc2n(-c3ccc(OC)cc3)c(=O)c3c4c(sc3n12)CCCCC4 | -0.2 | 0.765 | -5.8 | 10.7 | 1.3 | 2.0 | · | · | ·
SMILES | E coli growth-1 | E coli growth-2 | Tat transport | Calb FLC | phage Ecoli inh | AddAB inh | RecBCD conf | Ecoli viability | AddAB counter
N#CCCN(C(=O)CSc1nc2ccccc2c(=O)[nH]1)c1ccc(F)cc1 | -2.2 | 0.667 | -0.2 | · | 12.1* | -0.5 | 0.7 | 0.6 | -0.2
Cc1[nH]n(-c2ccccc2)c(=O)c1C=Nc1ccc(S(=O)(=O)Nc2nccs2)cc1 | 7.4 | 0.65 | 18.4 | -9.6 | 15.3* | 7.7 | 6.8 | 3.6 | 26.3*
Brc1ccc(NN=C(N=Nc2nn[nH]n2)c2ccccc2)cc1 | · | 0.598 | · | · | · | · | · | · | ·
O=C(N/N=C/c1sc2ccccc2c1O)c1cccc2ccccc12 | -1.3 | · | -2.6 | 87.7* | 12.9* | 5.9 | 5.1 | 10.7 | 7.5
COc1ccc(OCCCC(=O)ON=C(N)c2ccccc2C)cc1 | -0.9 | 0.702 | -5.1 | · | 2.3 | -0.6 | · | · | ·
O=C(NNC(=O)c1ccc2c(c1)OCO2)NC12CC3CC(CC(C3)C1)C2 | 6.4 | 0.685 | 3.9 | -23.0 | 13.0* | 8.6 | 3.3 | 2.4 | 2.8
CCCC(=O)Nc1cc(=O)n(C)c(=O)n1C | 1.3 | 0.665 | 4.2 | 7.7 | 52.9* | 1.5 | 0.9 | 0.7 | -0.5
CCCCCOCC1CC(CC(C)=NNc2nc(-c3ccccc3)cs2)C(=O)O1 (stereo not drawn) | · | 0.73 | · | · | · | · | · | · | ·
C=CCCC(Cc1ccc(F)cc1)C(=O)OCC(NC(=O)C(CC=C)CC(=O)NC(CO)Cc1ccccc1)C(C)(C)C (stereo not drawn) | · | 0.713 | · | · | · | · | · | · | ·
CC(=O)NC(c1ccc(Cl)cc1Cl)c1ccc2cccnc2c1O (stereo not drawn) | · | · | -19.2 | -0.9 | 24.3* | · | 16.8* | 20.4* | 20.8
CCCN(CCC)Cc1c(C(=O)NN=Cc2ccsc2)nnn1-c1nonc1N | · | 0.646 | · | · | · | · | · | · | ·
CCOc1ccc(C(Nc2cccnc2)c2cc(Cl)c3cccnc3c2O)cc1 (stereo not drawn) | 19.7* | 0.688 | 0.7 | 109.5* | 17.2* | 9.7 | 2.1 | 5.0 | 5.9
CCc1noc(C)c1C(=O)OCC(=O)Nc1ccc2c(c1)OCO2 | -1.1 | 0.682 | -4.3 | · | 11.8* | 1.7 | 2.4 | 2.4 | -1.1
FC(F)Sc1ccc(NC(=S)NCC2CCCCC2)cc1 | 9.2 | 0.536 | -7.5 | -62.2 | 12.7* | 8.3 | 3.4 | 5.3 | 6.2
CCC1C(=NO)CC(c2ccco2)NC1c1ccco1 (stereo not drawn) | · | 0.69 | · | · | · | · | · | · | ·
CC=CC=CC(=O)N1CC2(CC(c3cccc(NC(=O)COc4ccc(Cl)cc4)c3)=NO2)CC1C(N)=O (stereo not drawn) | · | 0.664 | · | · | · | · | · | · | ·
CN(C)C(=O)N1CCC(C(=O)NCc2ccc(F)cc2)CC1 | -1.2 | 0.728 | -7.0 | -1.7 | 46.2* | 1.4 | -3.2 | -2.2 | -2.4
CCC(=O)NC(c1ccc(OC)c(OC)c1)c1cc(Cl)c2cccnc2c1O (stereo not drawn) | · | 0.647 | -5.0 | 2.8 | 15.2* | · | 5.9 | 8.7 | 15.1
Cc1[nH]nc(C(=O)NN=Cc2ccccc2Cl)c1N=NN(C)C | · | · | -0.2 | · | 14.0* | · | 7.9 | 10.1 | 41.5*
